Experimental findings from PubChem BioAssay (EPA / NIEHS) are described below.

Structures are written as SMILES. Inconclusive results are not listed. The source made the active and inactive calls. Rule for the calls, unless noted: active = hit-call score of the fitted dose curve at least 0.9, where 1 is the maximum; inconclusive = response in the unintended direction; inactive = score below 0.9.

For orientation: AC50 means the concentration giving half of the maximal activity seen.

In assay [1] the test system is Thyroperoxidase (TPO), gene 54314. As to the kind of experiment: CCTE_Simmons_AUR_rTPO: CCTE's Amplex UltraRed Assay for Thyroperoxidase (TPO) Inhibition, Simmons Lab (AID 2283662).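 Note: potency for loss of signal meaning inhibition of peroxidase activity.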 The procedure, abridged:
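Rat thyroid microsomes (5 ug protein) with 25 uM Amplex UltraRed and 300 uM H2O2 in 200 mM phosphate buffer, 30 min at 37C in dark; fluorescence 544/590 nm. Eight concentrations, 5 nM–87.5 uM final, 0.5% DMSO, triplicate biological replicates.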

Assay [2] in a line: Tanguay_ZF_120hpf_AXIS_legacy: (Legacy) Oregon State University Tanguay Lab 120 Hour Post-fertilization zebrafish Assay for Body Axis Malformation (AID 2283635).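 For AC50: potency for an increased fraction of larvae scored with body axis malformation.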 The method in brief: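 Chorion is removed with pronase at 4 hpf, then single 6 hpf embryos are dosed (final DMSO 0.64%) and held statically at 28C in sealed, foil-covered plates. At 120 hpf body axis malformation is recorded as present or absent.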

The nature of assay [3]: Tanguay_ZF_120hpf_EYE_legacy: (Legacy) Oregon State University Tanguay Lab 120 Hour Post-fertilization zebrafish Assay for Eye Malformation (AID 2283636). The method in brief:
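Dechorionated wild-type Tropical 5D zebrafish embryos were exposed statically from 6 hpf, one per well, to 120 hpf at 28C in sealed, foil-covered plates with 0.64% DMSO. Eye malformation was scored present/absent by brightfield microscopy against DMSO controls.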

Assay [4] in a line: Tanguay_ZF_120hpf_SNOU_legacy: (Legacy) Oregon State University Tanguay Lab 120 Hour Post-fertilization zebrafish Assay for Snout Malformation (AID 2283637). The method in brief:
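Tropical 5D wild-type zebrafish embryos, dechorionated with pronase at 4 hpf, were exposed singly from 6 hpf to 120 hpf statically at 28C in 0.64% DMSO. Snout malformation was scored present/absent by brightfield microscopy, fitted against DMSO.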

A short description of assay [5]: Tanguay_ZF_120hpf_JAW_legacy: (Legacy) Oregon State University Tanguay Lab 120 Hour Post-fertilization zebrafish Assay for Jaw Malformation (AID 2283638).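 For AC50: active means more embryos with jaw malformation than DMSO controls.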 The procedure, abridged:
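Steps: dechorionate 4 hpf embryos (pronase); plate 1/well at 6 hpf; add test chemical, 0.64% DMSO final; seal, cover, hold at 28C statically to 120 hpf; score jaw defect presence/absence microscopically. Dead embryos not scored.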

Assay [6] can be described thus: Tanguay_ZF_120hpf_OTIC_legacy: (Legacy) Oregon State University Tanguay Lab 120 Hour Post-fertilization zebrafish Assay for Otic Vesicle Malformation (AID 2283639). The method in brief: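 Tropical 5D wild-type zebrafish embryos statically exposed in 0.64% DMSO at 28C until 120 hpf; 5uM trimethyltin chloride as positive control. Otic vesicle malformation scored present/absent by brightfield; dead embryos not scored; gain fitted versus DMSO.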

Assay [7] is described as follows: Tanguay_ZF_120hpf_PE_legacy: (Legacy) Oregon State University Tanguay Lab 120 Hour Post-fertilization zebrafish Assay for Pericardial Edema (AID 2283640).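 For AC50: potency for increased incidence of pericardial edema versus DMSO baseline.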 The procedure, abridged: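 Embryos from wild-type 5D adults were staged, then dosed in 0.64% DMSO. They were kept sealed in the dark at 28C until 120 hpf. Pericardial edema was then recorded as present or absent.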

Assay [8] is described as follows: Tanguay_ZF_120hpf_SOMI_legacy: (Legacy) Oregon State University Tanguay Lab 120 Hour Post-fertilization zebrafish Assay for Somite Malformation (AID 2283647). The method in brief: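 Read-out: presence or absence of somite malformation in 120 hpf larvae, gain-of-signal relative to DMSO baseline. Embryos lacked chorion (pronase, 4 hpf) and were exposed statically from 6 hpf at 28C; dead larvae not scored.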

Assay [9] can be described thus: Tanguay_ZF_120hpf_PFIN_legacy: (Legacy) Oregon State University Tanguay Lab 120 Hour Post-fertilization zebrafish Assay for Pectoral Fin Malformation (AID 2283648).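 Note: each larva judged yes or no for fin defect by brightfield with dead larvae skipped.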 The method in brief: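 Tropical 5D wild-type embryos, dechorionated with pronase at 4 hpf, were placed singly in wells at 6 hpf and statically exposed until 120 hpf at 28C, sealed and dark, with 0.64% (vol/vol) final DMSO; pectoral fin malformation scored present/absent.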

A short description of assay [10]: Tanguay_ZF_120hpf_CFIN_legacy: (Legacy) Oregon State University Tanguay Lab 120 Hour Post-fertilization zebrafish Assay for Caudal Fin Malformation (AID 2283649). The method in brief:
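Binary presence or absence of caudal fin malformation at 120 hpf, read by brightfield microscopy, with DMSO as baseline. Larvae came from 5D wild-type embryos exposed statically from 6 hpf at 28C after pronase dechorionation.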

A short description of assay [11]: Tanguay_ZF_120hpf_PIG_legacy: (Legacy) Oregon State University Tanguay Lab 120 Hour Post-fertilization zebrafish Assay for Pigmentation Malformation (AID 2283650). The method in brief:
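Tropical 5D wild-type zebrafish embryos, dechorionated with pronase at 4 hpf, were exposed singly from 6 hpf to 120 hpf statically at 28C in sealed, dark plates with 0.64% DMSO; pigmentation scored present/absent by brightfield microscopy, fitted against DMSO.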

Assay [12] in a line: Tanguay_ZF_120hpf_CIRC_legacy: (Legacy) Oregon State University Tanguay Lab 120 Hour Post-fertilization zebrafish Assay for Circulatory Malformation (AID 2283651). The method in brief:
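Dechorionated wild-type 5D zebrafish embryos, one per well, statically exposed from 6 to 120 hpf at 28C with 0.64% DMSO; circulatory malformation scored present/absent by brightfield microscopy at 120 hpf, dead embryos excluded.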

A short description of assay [13]: Tanguay_ZF_120hpf_SWIM_legacy: (Legacy) Oregon State University Tanguay Lab 120 Hour Post-fertilization zebrafish Assay for Swim Bladder Malformation (AID 2283654).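 Note: swim bladder malformation in each larva scored yes or no under brightfield.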 The method in brief:
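Dechorionated Tropical 5D wild-type embryos, placed singly from 6 hpf, were statically exposed at 28C to 120 hpf with 0.64% DMSO final; swim bladder malformation was scored present/absent by brightfield microscopy, gain of signal relative to DMSO controls.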

Assay [14] is described as follows: Tanguay_ZF_120hpf_TRUN_legacy: (Legacy) Oregon State University Tanguay Lab 120 Hour Post-fertilization zebrafish Assay for Truncated Body (AID 2283655). The method in brief:
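Truncated body is recorded as a binary endpoint at 120 hpf by brightfield imaging of wild-type 5D larvae. Exposure runs statically from 6 hpf at 28C with 0.64% DMSO; embryos dying earlier are not scored.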

Assay [15] in a line: Tanguay_ZF_120hpf_NC_legacy: (Legacy) Oregon State University Tanguay Lab 120 Hour Post-fertilization zebrafish Assay for Notochord and Tail Malformation (AID 2283656). The procedure, abridged:
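Dechorionated Tropical 5D wild-type zebrafish embryos, one per well from 6 hpf, statically exposed to 120 hpf at 28C in 0.64% DMSO final. Notochord distortion scored present/absent by brightfield; dead embryos excluded.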

Assay [16] is described as follows: Tanguay_ZF_120hpf_BRAI_legacy: (Legacy) Oregon State University Tanguay Lab 120 Hour Post-fertilization zebrafish Assay for Brain Malformation (AID 2283641). The method in brief:
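Wild-type 5D larvae, static waterborne exposure to 120 hpf, 28C, 0.64% v/v DMSO. Brightfield scoring of brain defects, binary; dead embryos excluded. Positive ctrl 5uM trimethyltin chloride.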

Read-out in assay [17]: kallikrein-3 (KLK3), KLK3 (gene 354)
The experiment in a line: LTEA_HepaRG_KLK3: Life Technologies and Expression Analysis (LTEA) Assay for kallikrein-3 (KLK3) using HepaRG (AID 2283652; active = hit-call score of the fitted dose curve at least 0.9, where 1 is the maximum; inactive = score below 0.9). As to conditions: mRNA level, 48 h; actives raise or lower the signal. The procedure, abridged: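 Differentiated human HepaRG cells in serum-free induction medium exposed 48 h in duplicate, eight-point half-log series from 100 uM in 0.5% DMSO. KLK3 mRNA by qRT-PCR, normalised to ACTB, GAPDH, POLR2A; bidirectional fit versus DMSO.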

Read-out in assay [18]: solute carrier (SLC22A6), SLC22A6 (gene 9356)
The experiment in a line: LTEA_HepaRG_SLC22A6: Life Technologies and Expression Analysis (LTEA) Assay for solute carrier (SLC22A6) using HepaRG (AID 2283653; active = hit-call score of the fitted dose curve at least 0.9, where 1 is the maximum; inactive = score below 0.9). Particulars: mRNA level, 48 h; actives raise or lower the signal. The procedure, abridged: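 Read-out is SLC22A6 transcript level by qRT-PCR, normalised to three housekeeping genes and fitted for gain or loss relative to 0.5% DMSO vehicle. Human HepaRG cells received chemicals at up to 100 uM for 48 h.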

Read-out in assay [19]: solute carrier (SLC10A1), SLC10A1 (gene 6554)
As to the kind of experiment: LTEA_HepaRG_SLC10A1: Life Technologies and Expression Analysis (LTEA) Assay for solute carrier (SLC10A1) using HepaRG (AID 2283657; active = hit-call score of the fitted dose curve at least 0.9, where 1 is the maximum; inactive = score below 0.9). As to conditions: mRNA level, 48 h; actives raise or lower the signal. The method in brief: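 Differentiated HepaRG cells were plated 48 h, then exposed in serum-free induction medium for 48 h to 8 concentrations (top 100 uM, half-log steps, 0.5% DMSO). SLC10A1 mRNA was quantified by qRT-PCR normalized to ACTB, GAPDH, POLR2A; bidirectional fit versus DMSO.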

Read-out in assay [20]: matrix metalloproteinase-1 (MMP1), MMP1 (gene 4312)
As to the kind of experiment: LTEA_HepaRG_MMP1: Life Technologies and Expression Analysis (LTEA) Assay for matrix metalloproteinase-1 (MMP1) using HepaRG (AID 2283658; active = hit-call score of the fitted dose curve at least 0.9, where 1 is the maximum; inactive = score below 0.9). As to conditions: mRNA level, 48 h; actives raise or lower the signal. The method in brief: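 HepaRG, ~100,000 cells/well, 48 h pre-culture; serum-free induction medium; test chemical 8 conc (max 100 uM, half-log), duplicate, 48 h; 0.5% DMSO; qRT-PCR MMP1, housekeeping-normalized; gain/loss fit vs DMSO.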

As for `CCCCCCCCCCCCOC(=O)c1cc(O)c(O)c(O)c1`, in [1], the AC50 is 1.05 µM (active).
`O=C1NS(=O)(=O)c2ccccc21`: the result in assay [2], in assay [3], in assay [4], in [5], in [6] and in assay [7] was inactive. The molecule was called inactive in assay [8], in assay [9], in [10], in assay [11], in assay [12] and in assay [13]. Also, the molecule was called inactive in assay [14] and in assay [15].
As to `CCCCc1oc2ccccc2c1C(=O)c1cc(I)c(OCCN(CC)CC)c(I)c1`, the call in assay [2], in [3], in assay [4], in assay [5], in [7] and in [8] was inactive. The call in assay [9], in [10], in assay [11], in [14] and in [15] was inactive.
In the case of `CN(Cc1cnc2nc(N)nc(N)c2n1)c1ccc(C(=O)N[C@@H](CCC(=O)O)C(=O)O)cc1`, the outcome in [2], in assay [3], in assay [4], in [5], in assay [7] and in assay [16] was inactive. For the same molecule, the molecule was classed as inactive in assay [8], in assay [9], in assay [10], in assay [11], in [12] and in assay [13]. The outcome in assay [14] and in [15] was inactive. In [1], the concentration at half-maximal activity (AC50) was 9.76 µM (active).
Take `N=C(N)c1ccc(OCCCCCOc2ccc(C(=N)N)cc2)cc1`: the molecule was called inactive in [2], in assay [3], in assay [4], in assay [5], in assay [6] and in assay [7]. Also, the outcome in [16], in assay [11], in assay [12], in [13], in assay [14] and in assay [15] was inactive.
Turning to `O=C(c1ccccc1)c1ccccc1`, the molecule was classed as inactive in [2], in [3], in assay [4], in [5], in [6] and in [7]. Also, the outcome in [8], in assay [9], in assay [10], in assay [11], in [12] and in assay [13] was inactive. Further, the call in assay [14] and in assay [15] was inactive.
Regarding `CN(C)CCOC(c1ccccc1)c1ccccc1`, the AC50 in assay [2] was 22.3 µM (active); in assay [5], 14.6 µM (active); in assay [7] it was 26.7 µM (active); in [10] it was 14.1 µM (active); in assay [14], 24.8 µM (active). The molecule was called inactive in assay [3], in [4], in [6], in assay [8], in assay [11] and in assay [13]. Further, the molecule was called inactive in assay [15].
For the molecule `C[C@]12CC[C@@H]3c4ccc(O)cc4CC[C@H]3[C@@H]1C[C@@H](O)[C@@H]2O`, the AC50 in assay [1] was 11.9 µM (active).
Turning to `CCC(C)c1ccccc1O` (stereo not given), the molecule was called inactive in assay [2], in assay [3], in [4], in assay [5], in assay [6] and in assay [7]. Further, the molecule was classed as inactive in [16], in assay [8], in [9], in assay [10], in assay [11] and in [13]. In addition, the call in assay [14] and in assay [15] was inactive.
For the molecule `CCCCC=O`, the outcome in assay [2], in assay [8], in assay [9], in assay [12], in assay [17] and in assay [18] was inactive. Also, the call in [13], in assay [14], in assay [15], in [19] and in assay [20] was inactive. The AC50 in assay [3] was 38.4 µM (active); in [4], 44.9 µM (active); in assay [5] it was 38.8 µM (active); in assay [7], 42.9 µM (active); in [16], 54.8 µM (active).
